# According to ChEMBL document CHEMBL1857833, “Screening and optimization of specific chemical series against human African Trypanosomiasis (HAT)”:
# Several values for one entry are separate records, joined by “and”; a condition that tells them apart may be missing. Identical values can stand only once. Among all 4,400 compounds or so, about 390 (8.9%) showed an effect of 50% or more. This is one part of a sample in which strong results are shown more often than they occur.
# System: Trypanosoma brucei
# Assay: DNDI: Inhibition of Human African Trypanosomiasis, SBRI 427, in vitro at 2 ug.mL-1
# Type: functional
row,SMILES,% inhibition
1,Cc1cc(N)nn1Cc1coc(-c2ccc(OC(F)(F)F)cc2)n1,97%
2,O/N=C(\NCc1cc(F)cc(F)c1)c1ccc(Oc2cccc(F)c2)nc1,42%
3,CC(C)COc1ncccc1/C(=N/O)NCc1c(F)cccc1F,-9%
4,Brc1ccc(-c2nc(CNCCN3CCOCC3)co2)cc1,-53%
5,COc1ccc(NCc2coc(-c3ccc(F)cc3)n2)cc1,-3%
6,CCOc1ccc(-c2nc(CNc3ccc(OC)cc3)co2)cc1,-21%
7,COc1ccc(Oc2ncccc2/C(=N/O)NCC2CC2)cc1,99%
8,CCOc1ccccc1-c1nc(CN2CCC=N2)co1,-3%
9,Cc1cc(C)cc(Oc2nc(C)ccc2/C(=N/O)N2CCCc3ccccc32)c1,53%
10,O/N=C(\NC1CCCCC1)c1cccnc1OCC(F)(F)F,71%
11,O/N=C(/c1ccnc(Oc2ccc(F)c(F)c2)c1)N1CCCCCC1,12%
12,O/N=C(\NCC1CCCCC1)c1cccnc1Oc1ccc(-n2cncn2)cc1,90%
13,CSc1ccc(Oc2nc(C)ccc2/C(=N/O)N(C)Cc2ccco2)cc1C,12%
14,Cc1ccccc1-c1nc(CN2CC(C)CC(C)C2)co1 (stereo not given),6%
15,CCOc1ccccc1-c1nc(CN(C)C2CCN(C)CC2)co1,-1%
16,Cc1ccc(/C(=N/O)N2CCC(N(C)C)C2)c(Oc2cccc(F)c2)n1 (stereo not given),6%
17,Cc1ccc(/C(=N/O)N2CCCC2)c(OCc2ccccc2C)n1,10%
18,CSc1ccc(Oc2nc(C)ccc2/C(=N/O)n2ccnc2)cc1,-8%
19,CCOc1ccc(-c2nc(CNCC(C)(C)CN(C)C)co2)cc1,39%
20,c1ccc(-c2nc(CNCC3CC3)co2)cc1,28%
21,CCc1ccc(Oc2ncccc2/C(N)=N/O)cc1,1%
22,Cc1ccc(-c2nc(CNC[C@@H]3CCCO3)co2)cc1,12%
23,CCOc1ccccc1-c1nc(CN(CC)CCN(CC)CC)co1,-5%
24,CN(/C(=N\O)c1ccnc(Oc2cc(Cl)ccc2Cl)c1)C1CCCCC1,16%
25,Brc1ccccc1-c1nc(CNCc2cccc3ccccc23)co1,-1%
26,Cc1ccc(/C(=N/O)NCCN2CCCC2)c(Oc2ccc(F)cc2)n1,91%
27,O/N=C(\NCc1cc(F)ccc1F)c1cccnc1Oc1ccc(F)cc1,-3%

row,SMILES,% inhibition
1,Cc1cc(C)cc(Oc2ccc(/C(=N/O)NC3CCC3)cn2)c1,99%
2,O/N=C(/c1ccc(Oc2cccc3c2CCCC3)nc1)N1CCN(c2ccc(F)cc2)CC1,26%
3,CCOc1ccccc1-c1nc(CN2CCN(c3cccc(C)c3)C(C)C2)co1 (stereo not given),-6%
4,CCc1ccc(Oc2ccc(/C(=N/O)N3CCSCC3)cn2)cc1,16%
5,Clc1ccccc1-c1nc(CN2CC=CCC2)co1,14%
6,CN(/C(=N\O)c1cccnc1OCc1ccccc1F)c1ccccc1,98%
7,CC(NCc1coc(-c2ccc(Br)cc2)n1)C1CCCCC1 (stereo not given),36%
8,CC(C)COc1ncccc1/C(=N/O)NC1CCC1,97%
9,CSc1ccc(Oc2ncccc2/C(=N/O)NCc2ccccn2)cc1C,2%
10,COc1cc(-c2nc(CN3CCN(C)CC3)co2)cc(OC)c1OC,-2%
11,CCOc1ccccc1-c1nc(CN2CCN(c3cc(C)nc4ccccc34)CC2)co1,14%
12,CSc1ccccc1Oc1ncccc1/C(=N/O)N1CCN(c2ccc(F)cc2)CC1,19%
13,O/N=C(\NCc1c(F)cccc1F)c1cccnc1OC1CCC1,10%
14,CCc1ccc(Oc2ncccc2/C(=N/O)NCc2ccncc2)cc1,5%
15,Cc1ccc(/C(=N/O)N(C)c2ccccc2)c(Oc2cccc(F)c2)n1,86%
16,N/C(=N\O)c1cccnc1OCc1ccccc1,9%
17,O/N=C(\NC1CCc2ccccc21)c1cccnc1Oc1ccc(F)cc1Cl (stereo not given),9%
18,COc1ccc(-c2nc(CN(C)C3CCN(Cc4ccccc4)C3)co2)cc1 (stereo not given),-9%
19,CCCc1nccn1Cc1coc(-c2cccc(F)c2)n1,5%
20,CC1CCC(N/C(=N\O)c2cccnc2Oc2ccccc2Cl)CC1 (stereo not given),99%
21,C=CCc1ccc(Oc2nc(C)ccc2/C(=N/O)NCC2CC2)c(OC)c1,44%
22,C=CCc1ccc(Oc2cc(/C(=N/O)NCc3ccc(OC)cc3)ccn2)c(OC)c1,88%
23,Cc1ccc(/C(=N/O)N(C)C2CCCCC2)c(Oc2cccc(F)c2)n1,10%
24,COc1ccc(-c2nc(CNC(C)CCCC(C)C)co2)cc1 (stereo not given),-10%
25,COc1ccc(-c2nc(Cn3nc(N)cc3C)co2)cc1,25%
26,C=CCc1ccc(Oc2nc(C)ccc2/C(=N/O)NCc2ccco2)c(OC)c1,63%
27,CC1CCc2ccccc2N1/C(=N\O)c1cccnc1Oc1ccc(-n2cncn2)cc1 (stereo not given),81%

row,SMILES,% inhibition
1,CC(NCc1coc(-c2ccc(C(F)(F)F)cc2)n1)C1CCCCC1 (stereo not given),7%
2,Clc1ccc(-c2nc(CN3CCN(Cc4ccccc4)CC3)co2)c(Cl)c1,12%
3,CCOc1ccccc1-c1nc(CN(C)C2CCCCC2)co1,13%
4,CC(C)(C)c1ccc(-c2nc(Cn3nc(N)cc3-c3ccccc3)co2)cc1,9%
5,Cc1ccc(/C(=N/O)NCc2ccncc2)c(Oc2cc(Cl)ccc2Cl)n1,-10%
6,CCOc1ccc(Oc2cc(/C(N)=N/O)ccn2)cc1,7%
7,c1ccc(N2CCN(Cc3coc(-c4ccco4)n3)CC2)nc1,4%
8,COc1ccc(N(C)Cc2coc(-c3ccc(C(F)(F)F)cc3)n2)cc1,2%
9,COCC(C)N/C(=N\O)c1ccnc(Oc2ccc(Cl)cc2)c1 (stereo not given),99%
10,COc1cccc(OC)c1CNCc1coc(-c2ccc(C(C)(C)C)cc2)n1,100%
11,CC(C)N/C(=N\O)c1cccnc1Oc1ccc(-n2cncn2)cc1,42%
12,Cc1ccc(-c2nc(CNC(C)C(C)C)co2)cc1 (stereo not given),41% and 29%
13,CCN(/C(=N\O)c1ccnc(Oc2ccc(F)c(F)c2)c1)C(C)C,43%
14,COc1cc(-c2nc(CNC(C)c3cccc4ccccc34)co2)cc(OC)c1OC (stereo not given),-4%
15,Cc1ccc2cccc(Oc3cc(/C(=N/O)N4C(C)CCCC4C)ccn3)c2n1 (stereo not given),19%
16,C=CCN1CCN(/C(=N\O)c2ccnc(Oc3ccc(C)c4c3CCC4)c2)CC1,22%
17,Cc1cccc(-c2nc(CNC(C)c3cccc4ccccc34)co2)c1 (stereo not given),14%
18,O/N=C(/c1cccnc1Oc1ccccc1Cl)N1CCN(c2ccc(F)cc2)CC1,3%
19,Oc1ccc(-c2nc(CN3CCCCCC3)co2)cc1,9%
20,COc1cc(-c2nc(CN3CCN(Cc4ccc5c(c4)OCO5)CC3)co2)cc(OC)c1OC,-1%
21,COc1ccc(Oc2ncccc2/C(=N/O)NCc2cc(F)cc(F)c2)cc1,39%
22,Cc1ccc(N2CCN(Cc3coc(-c4cccc(F)c4)n3)CC2)cc1C,-4%
23,COc1ccc(-c2nc(CNC[C@@H]3CCCO3)co2)cc1,16%
24,COc1ccccc1CN/C(=N\O)c1ccc(C)nc1OC1CCC1,6%
25,Cc1ccc(Oc2cc(/C(=N/O)NCC3CC3)ccn2)c2c1CCC2,40%
26,CCOc1ccc(-c2nc(CNC3CC(C)CC(C)(C)C3)co2)cc1 (stereo not given),99%
27,CCOc1ccccc1CN/C(=N\O)c1cccnc1Oc1c(F)cccc1F,41%

row,SMILES,% inhibition
1,COc1ccc(Oc2cc(/C(=N/O)N3C(C)CCCC3C)ccn2)cc1 (stereo not given),10%
2,Cc1ccccc1-c1nc(CN(C)Cc2ccccc2)co1,-2%
3,N/C(=N\O)c1cccnc1OCc1cccc(F)c1,-4%
4,O/N=C(\NC1CCCC1)c1ccc(Oc2ccc(Cl)cc2)nc1,98%
5,CCOc1ccccc1-c1nc(CNCc2ccc(C(C)(C)C)cc2)co1,6%
6,COc1ccc(-c2nc(CNC(c3ccccc3)c3ccccc3)co2)cc1,-28%
7,CCc1ccc(Oc2ccc(/C(=N/O)NCc3ccc(OC)cc3)cn2)cc1,22%
8,Clc1ccc(-c2nc(CNC3C[C@H]4CC[C@@H]3C4)co2)c(Cl)c1 (stereo not given in full),52%
9,CCN(Cc1ccncc1)Cc1coc(-c2cccc3ccccc23)n1,27%
10,CCCCN(CCCC)CCCNCc1coc(-c2ccc(C)cc2)n1,53%
11,CCC(CC)N/C(=N\O)c1ccc(Oc2ccc(C)cc2C)nc1,26%
12,O/N=C(\NC1CCCC1)c1ccc(Oc2cc(Cl)ccc2Cl)nc1,99%
13,COCCN(/C(=N\O)c1ccc(Oc2ccc3oc4ccccc4c3c2)nc1)C(C)C,7%
14,CCc1ccc(Oc2ccc(/C(=N/O)N3CCCCC3)cn2)cc1,68%
15,N#CCCN(Cc1coc(-c2ccc(Cl)cc2Cl)n1)CC1CCCO1 (stereo not given),9%
16,COc1ccccc1CN/C(=N\O)c1cccnc1Oc1ccc(C(C)C)cc1,-4%
17,Cc1cn(Cc2coc(-c3ccc(C(F)(F)F)cc3)n2)c(C)n1,2%
18,N/C(=N\O)c1ccc(Oc2cccc3ccccc23)nc1,36%
19,CC1CCC(N/C(=N\O)c2cccnc2OCC(C)(C)C)CC1 (stereo not given),5%
20,O/N=C(\NC1CCCC1)c1ccnc(Oc2cc(Cl)ccc2Cl)c1,94%
21,Cc1cc(Oc2ncccc2/C(N)=N/O)cc(C(C)C)c1,20%
22,Cc1ccc([C@@H](C)NCc2coc(-c3cccc4ccccc34)n2)cc1,79%
23,Cc1ccc(/C(=N/O)NC(C)C)c(Oc2cccc3ccc(C)nc23)n1,31%
24,Cc1ccc(Oc2nc(C)ccc2/C(=N/O)NCCN2CCCCC2)c(C)c1,0%
